# How the values were obtained:
# Test in all cases: PBM binding z-score (relative to random genomic background probes); higher = stronger binding; sequences stand for … in GC…GCGATTGACAGCGTAGAATGAAGG
# [1] = test system: RARb homodimer (NR concentration 270 nM)
# Summary of the method: (§1)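 Custom Agilent 4×180K protein-binding microarrays carried double-stranded probes, each with a 34-nt variable region. These regions held direct-repeat seeds, single-nucleotide variants, half-site ablations and random human genomic background sequences. Ligand-free nuclear receptor dimers were incubated on the arrays for 1 h, antibodies against each partner (one per run) detected binding, and scanned fluorescence was regression-normalized. Binding z-scores take the random background probes as reference.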
# [2] = test system: RARg:RXRa (NR concentration 270 nM, RXRa partner concentration 90 nM)
# Summary of the method: as §1
# [3] = test system: RARg homodimer (NR concentration 270 nM)
# Summary of the method: as §1
# [4] = test system: RXRa DBDmut IVT, anti-RXR (DBD mutation: RXRa K156A/R161A, NR concentration 90 nM)
# Summary of the method: as §1
# [5] = test system: RXRa homodimer (NR concentration 180 nM)
# Summary of the method: as §1
# [6] = test system: THRa:RXRa (NR concentration 90 nM, RXRa partner concentration 90 nM)
# Summary of the method: as §1
# [7] = test system: THRa homodimer (NR concentration 90 nM)
# Summary of the method: as §1
# [8] = test system: VDR homodimer (NR concentration 270 nM)
# Summary of the method: as §1
Sequence,PBM binding z-score [1],PBM binding z-score [2],PBM binding z-score [3],PBM binding z-score [4],PBM binding z-score [5],PBM binding z-score [6],PBM binding z-score [7],PBM binding z-score [8]
CCTACTAGGCCAAAGGTCATTGATTCCAATGCTC,4.84,6.22,5.49,2.06,6.88,3.67,1.45,2.65
TCATATAGGTAAGCAGGTGAAAGTCCGTAAGTTA,0.479,0.2,-0.071,0.903,0.347,0.462,0.196,-0.0581
CCTAGTAGGCCAATCTGGGTCACTCAAGGCTTGA,2.52,1.43,1.67,-0.0412,0.813,3.89,0.525,-0.107
TCTATTAGGTGAAGGGCAACCGACGAGTCCGTTT,1.59,1.07,1.35,1.57,0.977,1.42,0.828,1.67
ACTTACGGGGCAACGAGGTTATAGCACGCGTATA,1.13,1.75,1.76,1.63,1.73,2.08,0.279,1.72
CGAATTAGGTCAGAACAGGACAGTGAAGGATGAT,2.36,2.65,3.43,0.886,1.29,3.86,1.01,0.142
CAAACTAGGTCAAGAGCTCAAAGTCCGCTTCCCG,2.98,3.82,4.02,1.34,2.39,2.73,0.891,0.0239
